Measurements taken from PubChem BioAssay (EPA / NIEHS).
“And” between values parts separate entries of the source, which are not always exact repeats. Equal values may be shown once. Results filed as inconclusive are left out. More than one record can exist for a structure, and the calls need not agree. The source made the active and inactive calls. The calls were made as follows: active = hit-call score of the fitted dose curve at least 0.9, where 1 is the maximum; inconclusive = response in the unintended direction; inactive = score below 0.9.

target: Cellular tumor antigen p53 (Homo sapiens) (UniProt P04637); test: TOX21_p53_BLA_p5_ratio: Tox21 HCT-116 p53 Agonism Beta-lactamase Assay, Ratio, Phase 5 (AID 2283599)
Sequence (P04637 whole entry, looked up, the tested form may be a part): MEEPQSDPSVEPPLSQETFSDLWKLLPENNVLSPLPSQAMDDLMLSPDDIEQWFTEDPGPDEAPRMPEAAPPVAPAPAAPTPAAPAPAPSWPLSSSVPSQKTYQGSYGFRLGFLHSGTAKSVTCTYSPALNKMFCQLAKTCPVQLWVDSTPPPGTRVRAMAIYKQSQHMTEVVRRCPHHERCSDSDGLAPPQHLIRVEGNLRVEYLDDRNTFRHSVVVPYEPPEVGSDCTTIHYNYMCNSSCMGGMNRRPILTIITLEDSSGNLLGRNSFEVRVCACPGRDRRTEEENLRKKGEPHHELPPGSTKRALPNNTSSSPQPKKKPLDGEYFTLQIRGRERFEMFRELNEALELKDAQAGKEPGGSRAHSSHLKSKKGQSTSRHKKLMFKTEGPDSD
Excerpt: TOX21_p53_BLA_p5 is a cell-based, single-readout assay that uses HCT116, a human intestinal cell line, […] in a 1536-well plate.TOX21_p53_BLA_p5_ratio is an assay readout measuring reporter gene via receptor activity and designed using inducible reporter (beta lactamase induction) detected with GAL4 b-lactamase reporter gene. The signal is derived from the ratio of cleaved (ch2) to uncleaved (ch1) reporter gene substrate used as the measure of target activity.Data from the assay component TOX21_p53_BLA_p5_ratio was analyzed into 1 assay endpoint. This assay endpoint, TOX21_p53_BLA_p5_ratio, was analyzed in the positive analysis fitting direction relative to DMSO as the negative control and baseline of activity. Using a type of inducible reporter, gain-of-signal activity can be used to understand changes in the reporter gene as they relate to the gene TP53. Furthermore, this assay endpoint can be referred to as a primary readout, because this assay has produced multiple assay endpoints and this ratio serves a reporter gene function to understand target activity. To generalize the intended target to other relatable targets, this assay endpoint is annotated to the DNA binding intended target family, where the subfamily is tumor suppressor.
Thawing Method: Place 14 mL of pre-warmed thaw medium into a 15 mL of conical tub. Remove the vial of cells to be thawed from liquid nitrogen and thaw rapidly by placing at 37C in a water bath with gentle agitation for 1-2 minutes. Decontaminate the vial by wiping with 70% ethanol before opening in a biological safety cabinet. Transfer the vial contents drop-wise into 14 mL of thaw medium in a sterile 15-mL conical tub. Centrifuge cells at 900 rpm for 4 minutes and resuspend in thaw medium. Transfer contents to the T75 tissue culture flask containing Thaw Medium and place flask in a humidified 37C/5% CO2 incubator. Switch to growth medium at first passage.Propagation Method: Aspirate medium, rinse once in DPBS, add 0.25% Trypsin/EDTA and swirl to coat the cell evenly. Add an equal volume of Growth Medium to inactivate Trypsin after 2-3 minutes incubation at 37C. Centrifuge cells at 900 rpm for 4 minutes and resuspend in growth medium. Cell should be passage or fed at least twice a week.Assay Protocol: Harvest cells from culture in growth medium and resuspend in assay medium. 2.2 Dispense 4000 cells/5 uL/well into 1536-well black/clear bottom plates using a Multidrop dispenser. After the cells were incubated at 37C for 5 hours, 23 nL of compounds dissolved in DMSO were transferred to the assay plate by a PinTool resulting in a 217-fold dilution. Incubate the plates for 16 hours at 37C, 5% CO2. Add 1 uL of 6X LiveBLAzer FRET B/G (CCF4-AM) Substrate Mixture to each well using a BioRAPTR dispenser and incubate the plates at room temperature for 2 hours. Measure fluorescence intensity at 460 and 530 nm emission and 405 nm excitation by an Envision detector. Data is expressed as the ratio of 460nm/530nm emissions. Add 4 uL of Cell-titer Glo to each well using BioRAPTR and incubate the plates at room temperature for 2 hours. Measure fluorescence intensity by a VewLux plate reader.

Row | Structure (SMILES) | AC50 | outcome
1 | CC(=O)Oc1ccccc1C(=O)Nc1ncc([N+](=O)[O-])s1 | 3.18 µM (active) and 22.4 µM (active) | 
2 | c1cnccn1 |  | inactive
3 | CCCCOc1ccc(C(=O)CCN2CCCCC2)cc1 |  | inactive
4 | OC[C@H]1O[C@H](O[C@H]2O[C@H](CO)[C@@H](O)[C@H](O)[C@H]2O)[C@H](O)[C@@H](O)[C@@H]1O |  | inactive
5 | CCCc1c(OCCCCc2nn[nH]n2)ccc(C(C)=O)c1O | 26.6 µM (active) | inactive
6 | CCC(CO)(CO)COCC(CC)(CO)CO |  | inactive
7 | O=C(O)CCCC/C=C(\c1ccccc1)c1cccnc1 |  | inactive
8 | c1ccc2c(c1)OCC(CN1CCCCC1)O2 (stereo not given) |  | inactive
9 | C=CCNC(N)=S |  | inactive
10 | CCCCCCCCCCCCCC |  | inactive
11 | C/C=C1\NC(=O)[C@H]2CSSCC/C=C/[C@H](CC(=O)N[C@H](C(C)C)C(=O)N2)OC(=O)C(C(C)C)NC1=O (stereo not given in full) | 11.4 µM (active) | 
12 | COc1cc2c(N3CCN(C(=O)Nc4ccc(OC(C)C)cc4)CC3)ncnc2cc1OCCCN1CCCCC1 | 34.7 µM (active) | 
13 | CO[C@@H]1[C@@H](OC)[C@H](C)[C@@](O)(CC(=O)O)O[C@H]1[C@H](C)[C@H]1O[C@@]2(CC[C@@](C)([C@H]3CC[C@@](C)([C@@H]4O[C@@H]([C@H]5O[C@](C)(O)[C@H](C)C[C@@H]5C)C[C@@H]4OC4C[C@H](OC)[C@@H](OC)[C@H](C)O4)O3)O2)C[C@H](O)[C@H]1C (stereo not given in full) | 16.7 µM (active) | 
14 | CCCCNC(N)=O |  | inactive
15 | CC(=O)NO |  | inactive
16 | C=CC1=C(C)C2=CC3=NC(=C(CC(=O)[O-])C4=NC(=C(C)C4=C([O-])[O-])C=c4[n-]c(c(C)c4CC)=CC1=N2)[C@@H](CCC(=O)[O-])[C@@H]3C.[Cu+2].[Na+].[Na+].[Na+] |  | inactive
17 | O=C(O)O |  | inactive
18 | CN1C(=O)CN2CCc3ccccc3C2c2cc(Cl)ccc21 (stereo not given) | 22.8 µM (active) | 
19 | O=[N+]([O-])c1ccc(F)cc1F |  | inactive

Row | Structure (SMILES) | AC50 | outcome
20 | CCCCCCCCCCCCCCCCCC[N+](C)(C)C | 75 µM (active) | 
21 | Nc1ccn(C2CO[C@H](CO)O2)c(=O)n1 (stereo not given in full) | 0.000329 µM (active) | 
22 | CCOc1ccc(Cc2nccc3cc(OCC)c(OCC)cc23)cc1OCC |  | inactive
23 | O=[N+]([O-])c1ccc(/C=N\O)o1 |  | inactive
24 | CC1=C(/C=C/C(C)=C\C=C\C(C)=C\C(=O)O)C(C)(C)CCC1 |  | inactive
25 | CCCOC(=O)C(C)O (stereo not given) |  | inactive
26 | CCN(CC)CCCC(C)Nc1c2ccc(Cl)cc2nc2ccc(OC)cc12 (stereo not given) | 38.7 µM (active) | 
27 | Cc1c(C(C)C)c(=O)n(-c2ccccc2)n1C |  | inactive
28 | N#C/C(=C1\SCC(c2ccccc2Cl)S1)n1ccnc1 (stereo not given) |  | inactive
29 | CCC1OCC(COc2ccc(Oc3ccccc3)cc2)O1 (stereo not given) |  | inactive
30 | COC(=O)C[C@](O)(CCCC(C)(C)O)C(=O)O[C@@H]1C(OC)=CC23CCCN2CCc2cc4c(cc2[C@H]13)OCO4 (stereo not given in full) | 0.0379 µM (active) | inactive
31 | c1ccc(OCc2ccc(CCCN3CCOCC3)cc2)cc1 |  | inactive
32 | Nc1nc2[nH]cc(CCc3ccc(C(=O)N[C@@H](CCC(=O)O)C(=O)O)cc3)c2c(=O)[nH]1 |  | inactive
33 | O=C1c2ccccc2C(=O)C1(O)O | 29 µM (active) | 
34 | CN1c2cc(O)c(N=NC(N)=O)cc2CC1S(=O)(=O)O (stereo not given) |  | inactive
35 | CO[C@@H]1[C@H](OC(=O)/C=C/C=C/C=C/C=C/C(=O)O)CC[C@]2(CO2)[C@H]1[C@@]1(C)O[C@@H]1CC=C(C)C |  | inactive
36 | O=S(=O)(O)CC(S)CS (stereo not given) |  | inactive
37 | O=S(O)CO |  | inactive
38 | O=c1[nH]cnc2nc[nH]c12 |  | inactive
